Source: PubChem
PTAP TSG101 blk: blocks PTAP/TSG101 interaction to inhibit HIV-1 budding; Potency, µM (titrated, usually from 115 µM), for inactives: top-dose activity change, negative = inhibition, actives largely listed as inhibitors; Q99816; Fluorescence polarization, FITC-PTAP peptide / Tsg101 binding; 340,000 tested, under 10 active; active = well fitted inhibition curve with a large enough effect in the main read-out, with a control signal flat, not every such curve was filed as active; inconclusive = small, poorly fitted or top-dose-only effect, or effect the other way, or a change in a side signal; inactive = no such curve, though single readings can be large or run the other way; note: % of control where 0% means no effect
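Fluorescence anisotropy tracks displacement of a FITC-tagged PTAP peptide (50 nM) from the Tsg101 binding domain (10 uM), following a 20 min room-temperature incubation at pH 7.5.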
Rango complex inh: inhibitors of Rango-importin beta complex formation | Potency, µM (series often up to 92.2 µM), for the others: at the highest dose inhibition of complex formation | Rango CFP/YFP FRET sensor + importin beta, 45 min | Q14974 | 0.031% of 340,000 active;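 note: 0% = DMSO wells and 100% = buffer wells lacking importin beta; nearly all actives have a fitted effect of over 15% in size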
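Inhibition scored from the CFP 486 nm/YFP 530 nm FRET ratio 45 min after adding 0.125 microM importin beta to 50 nM Rango biosensor preincubated 5 min with compound (room temperature, PBS with DTT, Tween-20, BSA). No-importin wells as positive control.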
Rango release inh: inhibition of RanGTP-driven Rango-importin beta dissociation. Potency, µM (doses to about 46.1 µM), without a hit: at the top dose activity change, negative = inhibition. O95149+P62826. Biochemical FRET Rango-importin beta, RanGTP-induced dissociation. AID 540253. 0.071% of 340,000 active; note: % of control where 0% means no effect; nearly all actives have a fitted effect of over 45% in size
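Compounds sat 5 min at room temperature with 0.1 uM Rango biosensor plus 0.25 uM importin beta, then FRET pre-read. RanGTP-RCC1 (0.6 uM Ran, 2mM GTP, 0.2 uM RCC1) added for 45 min, and the CFP/YFP post-read measured blocked complex dissociation.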
ClpP mod: qHTS Assay for Activators of ClpP; ATP-dependent Clp protease proteolytic subunit (Bacillus subtilis (strain 168)), P80244; purified B. subtilis ClpP, FRET peptide cleavage, 20 min; Potency, µM (top dose mostly 57.5 µM), for the others: top-dose activity change, negative = active; 1.9% of 340,000 active; active = well fitted falling curve with a large enough effect; inconclusive = small, poorly fitted or top-dose-only effect; inactive = no such curve, though single readings can be large or run the other way; note: the source files actives as falling curves though it sought activators and does not explain the sign; nearly all actives have a fitted effect of over 65% in size
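Buffer: 100 mM Tris/HCl pH8, 100 mM KCl, 0.05% low protease BSA, 2.5% glycerol, 0.01% Tween-20. ClpP 10 microg/mL final; 20 min RT; delta FRET normalized to ADEP and DMSO controls.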
12-LOX inh: ALOX12 (human) lipoxygenase inhibition. P18054. purified 12hLO, xylenol orange hydroperoxide absorbance. Potency, µM (top dose mostly 108 µM), inactives show top-dose activity change, negative = inhibition, most hits filed as inhibitors. 1.1% of 580,000 active. AID 1671190; active = well fitted curve in the direction sought with a large enough effect; inconclusive = small, poorly fitted or top-dose-only effect, or another doubt; inactive = no such curve, though single readings can be large; an effect the other way counts as inactive or inconclusive; note: % is set by controls: 0 for no effect and ±100 for the full control effect
Target sequence (P18054 whole entry, looked up): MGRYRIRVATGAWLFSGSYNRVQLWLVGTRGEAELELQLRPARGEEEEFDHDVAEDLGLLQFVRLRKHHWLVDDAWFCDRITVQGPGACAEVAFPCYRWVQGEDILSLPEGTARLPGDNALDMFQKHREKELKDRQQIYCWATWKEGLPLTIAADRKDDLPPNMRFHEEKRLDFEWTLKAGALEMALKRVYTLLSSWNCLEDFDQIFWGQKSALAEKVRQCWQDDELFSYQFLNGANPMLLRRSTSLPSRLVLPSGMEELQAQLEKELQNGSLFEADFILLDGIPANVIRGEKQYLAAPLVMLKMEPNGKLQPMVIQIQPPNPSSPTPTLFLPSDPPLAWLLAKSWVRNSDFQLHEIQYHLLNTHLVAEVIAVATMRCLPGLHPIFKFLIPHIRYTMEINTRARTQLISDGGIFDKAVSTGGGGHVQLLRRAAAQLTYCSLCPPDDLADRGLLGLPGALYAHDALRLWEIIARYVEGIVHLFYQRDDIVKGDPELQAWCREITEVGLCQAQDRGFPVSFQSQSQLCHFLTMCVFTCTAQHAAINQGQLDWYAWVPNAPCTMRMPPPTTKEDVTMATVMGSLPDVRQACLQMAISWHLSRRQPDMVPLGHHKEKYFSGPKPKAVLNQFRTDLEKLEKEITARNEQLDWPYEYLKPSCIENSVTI
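Purified human 12hLO (150 nM final) in 25 mM Hepes, 0.01% Triton X-100, pH 7.0 was preincubated 15 min at room temperature with compound. Then 40 uM arachidonic acid was added, 30 min. Hydroperoxide was read by Fe-XO absorbance ratio 573/405 nm.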
TDP1 block: inhibitors of human tyrosyl-DNA phosphodiesterase TDP1. recombinant TDP1, AlphaScreen DNA substrate cleavage. Q9NUW8. Potency, µM (titrated, usually from 130 µM), for the others: at the top dose activity change, negative = inhibition, usual class: inhibitors. 0.28% of 350,000 active. AID 485290; active = well fitted curve in the direction sought with a large enough effect; inconclusive = small, poorly fitted or top-dose-only effect, or another doubt; inactive = no such curve, though single readings can be large; an effect the other way counts as inactive or inconclusive; note: % is set by controls: 0 for no effect and ±100 for the full control effect; nearly all actives have a fitted effect of over 40% in size
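AlphaScreen read-out: signal falls as enzyme removes the 3' tyrosine-FITC from a 5'-biotinylated DNA oligo (15 nM, 5 min, RT). Enzyme was E. coli-made recombinant Tdp1 at 1 nM, exposed to compound for 15 min beforehand; beads 10 ug/ml, 10 min.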
Numbers without * were called inactive; ? = inconclusive; / = no result given; ! = repeats disagree; [ ] = remark or other dose. Hits are enriched below; roughly 2.4% of the tested compounds scored in any of these assays. Unless noted, calls come from the whole dose curve. Potency is the fitted concentration of half-maximal effect.

SMILES	PTAP TSG101 blk	Rango complex inh	Rango release inh	ClpP mod	12-LOX inh	TDP1 block
Cc1cc(C(=O)Nc2ccc(C(O)[C@H]3COCC(=O)N3Cc3ccc(F)cc3)cc2)n(C)n1 (stereo partly drawn)	/	/	/	/	28%	/
CN(C)S(=O)(=O)c1cccc(NC(=S)N/N=C/c2cccc(O)c2)c1	1%	-1%	7%	1%	-8%	2%
CCc1nccn1CC(=O)N1CCc2[nH]cnc2C1C(=O)O (stereo not drawn)	/	/	/	/	51%	/
COc1cccc(-c2ccc3ncnc(N4CCN(C)CC4)c3c2)c1	/	/	/	/	-13%	/
CSc1nc(-c2ccccc2)c(-c2ccccc2)[nH]1	-5%	4%	-13%	16µM*	1%	4%
O=C(N[C@@H]1CN(c2ccncn2)C[C@H]1CO)c1ccco1	/	/	/	/	13%	/
CCC1c2ccc(C)n2CCN1C(=O)Nc1ccccc1C(=O)OC (stereo not drawn)	-8%	?	?	35µM*	59%	4%
COc1ccc(N2CC(c3noc(-c4ccc(C)c(C)c4)n3)CC2=O)cc1OC (stereo not drawn)	/	/	/	/	44%	/
O=C(c1cccc(S(=O)(=O)N2CCc3ccccc3C2)c1)N1CCN(c2ccc(O)cc2)CC1	0%	0%	2%	32µM*	?	-1%
COC(=O)c1sc(-c2ccccc2)cc1NC(=O)Nc1ccc(Cl)cc1	/	/	/	18µM*	-14%	0%
C=CCn1c(-c2ccc(C)cc2)nc2ccccc21	-4%	3%	1%	7.1µM*	12%	2%
Cc1cc(=O)[nH]c(SCc2nc3ncccn3c2Br)n1	5%	-3%	4%	28µM*	-20%	5%
CC(C)=NNC(=O)c1cccc(C(=O)NN=C(C)C)c1	/	/	/	/	62%	/
CN(c1ccccc1)S(=O)(=O)c1cccc(C(=O)NC2CCCC2)c1	-4%	3%	-2%	32µM*	-2%	-1%
c1cncc(-c2cc(-n3ccnc3)ncn2)c1	/	/	/	/	45µM*	/
S=c1[nH]nc(Cc2cccc3ccccc23)o1	1%	1%	1%	28µM*	?	3%
C/C(=N\NC(=S)Nc1c(C)cccc1C)c1ccc(OC(F)F)cc1	-1%	0%	-4%	/	35µM*	3%
CN(C)c1cccc(-c2n[nH]c3c2CC(=O)N(CC2CC2)C3)c1	/	/	/	/	1%[176 µM]	/
CC(C)CNC(=O)COC(=O)c1cc(Cl)cc(Cl)c1	/	/	/	/	3%	/
COC(=O)c1ccc(COC(=O)c2cc3c(s2)CCC3)o1	/	/	/	/	8.9µM*	/
COc1ccc2[nH]c(=O)c(CN(CCc3ccccc3)C(C)=O)cc2c1	-4%	-1%	1%	28µM*	3%	0%
Cc1ccc(C2Nc3ccc4ccccc4c3C3=C2C(=O)CC(C)(C)C3)o1 (stereo not drawn)	-4%	-4%	?	14µM*	?	-8%
CC[N+](C)(C)CCN(Cc1ccc(Cl)cc1)c1ccccn1	0%	0%	1%	28µM*	0%	3%
Cc1ccc(NS(=O)(=O)c2ccc(Cl)c(C(=O)Nc3ccccc3-c3nc4ccccc4[nH]3)c2)cc1C	2%	0%	1%	35µM*	?	6%
Cc1cc(C)c2c(=N)c3ccccc3n(CCCCCCCCn3c4ccccc4c(=N)c4c(C)cc(C)nc43)c2n1	-1%	0%	?	32µM*	?	/
SMILES	PTAP TSG101 blk	Rango complex inh	Rango release inh	ClpP mod	12-LOX inh	TDP1 block
COc1cccc(-c2sc3cc(OC)c(OC)cc3c2-c2ccc(OCCN3CCCCC3)cc2)c1	2%	2%	20%	28µM*	/	8%[56.1 µM]
COc1cc2c(cc1NC(=O)COc1ccc3ccccc3c1)oc1ccccc12	1%	1%	2%	3.2µM*	31%	6%
COc1cc(OC)c2c(C)c(CC(=O)NCCc3ccc(OC)c(OC)c3)c(=O)oc2c1	/	/	/	/	1%	/
Cc1nc2c(C(=O)NCc3ccco3)cnn2c(C)c1Cc1ccc(F)cc1Cl	-12%	-1%	6%	32µM*	-15%	-2%
CN(C)C(=O)CSc1cccc2cccnc12	-9%	-2%	-18%	20µM*	-28%	9%
Cc1cccc(/C=N/n2c(-c3ccccc3)n[nH]c2=S)c1O	-1%	0%	2%	/	4.5µM*	/
NC1CC(c2cc(N3CCN(c4nnc(C(F)(F)F)s4)CC3)ncn2)C1 (stereo not drawn)	/	/	/	/	9%	/
c1cncc(CN2CCN(Cc3c[nH]c4ccccc34)CC2)c1	/	/	/	/	0.32µM*	/
COc1cccc(CNC(=O)c2ccc(-c3nc(CSc4ccccc4)c(C)o3)cc2)c1	/	/	/	-14%	-22%	8%
COC(=O)c1ccc(C(=O)OC)c(NC(=O)CCC(=O)O)c1	-1%	-1%	1%	28µM*	-9%	0%
Cc1ccc(C(=O)Nn2c(O)c(C=C3N=c4ccccc4=N3)sc2=S)cc1	-26%	10%	7%	0%	25%	5%
Fc1ccc(-c2cc(C(F)(F)F)nc(NCc3cccs3)n2)cc1	-6%	5%	-9%	32µM*	-3%	-8%
COc1ccc(C2CC(=O)Nc3nc(N)sc32)cc1OCc1ccccc1Cl (stereo not drawn)	/	/	/	/	1.1µM*	/
Cc1ccc(NC(=O)c2ccc(NC(=O)N3CCSc4ncccc43)cc2)c(Cl)c1	/	/	/	28µM*	?	3%
CCn1c(NC(=S)Nc2ccccc2)nc2ccccc21	-4%	2%	0%	1%	?	8%
O=C(c1ccc2c(c1)OCO2)N1CCN(c2cc(-c3ccc(Cl)cc3)[nH]n2)CC1	/	/	/	/	24%	/
CC(C)NC(=O)N1CCC(c2noc(-c3cnccn3)n2)C1 (stereo not drawn)	/	/	/	/	26%	/
CC(C)NC(=O)C(C)[C@@H]1CC[C@@]2(C)CC[C@H](NC(=O)C3CC3)[C@@H](C)[C@@H]2[C@H]1O (stereo partly drawn)	/	/	/	/	4%[176 µM]	/
c1csc(-c2nc(NCCCN3CCOCC3)c3ccccc3n2)c1	-3%	1%	-16%	35µM*	-9%	6%
COC(=O)C1=C(C)NC(C)=C(C(=O)OC)C1C(=O)OCCN1C(=O)c2ccccc2C1=O	-1%	0%	-5%	7.1µM*	?	2%
Cc1cccc(C(=O)N2C[C@@H](F)C[C@H]2C(=O)N2CCOCC2)c1	/	/	/	/	48%	/
CCN1C(=S)N[C@@H](c2ccccc2)C(C(=O)OC)=C1C	1%	-2%	-11%	1%	-28%	/
CC(=C1SC(=S)NC1=O)c1ccccc1	-1%	2%	4%	-2%	?	/
COc1cccc(C(=O)OCc2ccccc2C#N)c1OC	/	/	/	/	59%	/
CCN1CCN(C(=O)CCC2CCN(Cc3ccc(N(C)C)nc3)CC2)CC1	/	/	/	/	30%	/
CCNC(=O)c1cccc(NC(=O)c2nn(CC)c(=O)c3ccccc23)c1	/	/	/	/	45%	/
Cc1ccc(CNC(=O)NCCc2ncc(C)n2Cc2ccc(F)cc2)cc1	/	/	/	/	53%	/
